Measurements from PubChem BioAssay (NCATS).
Inconclusive results are not listed. The source made the active and inactive calls. Unless noted, calls come from the whole dose curve; as a rule, active = well fitted curve in the direction sought with a large enough effect; inconclusive = small, poorly fitted or top-dose-only effect, or another doubt; inactive = no such curve, though single readings can be large; an effect the other way counts as inactive or inconclusive. Where a SMILES comes first, the peptide text is derived from it. The star is where a group is joined. Cbz = O=C(OCc1ccccc1)*; CH2F = FC*

Key:
[1] = target: Peroxisome proliferator-activated receptor alpha (Homo sapiens) (UniProt Q07869); assay: qHTS assay for small molecule agonists of the peroxisome proliferator-activated receptor alpha (PPARalpha) signaling pathway (AID 651778); conditions: PathHunter PPARalpha complementation, chemiluminescence, 6 h; active compounds read high; note: % of control where 0% means no effect
Sequence of Peroxisome proliferator-activated receptor alpha (Homo sapiens) (Q07869 whole entry, looked up): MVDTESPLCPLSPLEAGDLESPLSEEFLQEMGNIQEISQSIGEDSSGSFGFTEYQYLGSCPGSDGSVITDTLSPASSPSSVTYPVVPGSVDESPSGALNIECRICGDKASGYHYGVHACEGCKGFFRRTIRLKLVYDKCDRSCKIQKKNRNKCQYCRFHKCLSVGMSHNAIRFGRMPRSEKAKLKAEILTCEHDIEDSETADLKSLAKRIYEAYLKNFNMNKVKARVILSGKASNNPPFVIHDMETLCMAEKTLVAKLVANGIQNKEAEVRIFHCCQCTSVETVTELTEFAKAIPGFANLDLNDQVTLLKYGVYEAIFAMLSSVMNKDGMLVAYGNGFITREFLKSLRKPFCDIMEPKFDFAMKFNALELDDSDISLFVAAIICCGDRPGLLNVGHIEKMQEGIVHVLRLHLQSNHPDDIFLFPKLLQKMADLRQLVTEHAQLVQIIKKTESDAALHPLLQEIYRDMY
Procedure, shortened: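 Cells plated at 2,000/well and held overnight at 37 C, 5% CO2, then compound added by pin tool for 6 hr; after PathHunter detection reagent and 60 min at room temperature, chemiluminescence from enzyme complementation was read.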

[2] = target: Nuclear receptor ROR-gamma (Homo sapiens) (UniProt P51449); assay: qHTS assay for small molecule antagonists of the retinoid-related orphan receptor gamma (ROR-gamma) signaling pathway (AID 651802); conditions: ROR-gamma antagonist cell reporter assay; series mostly up to 92.2 µM;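 note: luciferase reporter luminescence driven by ROR response element; % is set by controls: 0 for no effect and ±100 for the full control effect; nearly all actives have a fitted effect of over 60% in size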
Sequence of Nuclear receptor ROR-gamma (Homo sapiens) (P51449 whole entry, looked up): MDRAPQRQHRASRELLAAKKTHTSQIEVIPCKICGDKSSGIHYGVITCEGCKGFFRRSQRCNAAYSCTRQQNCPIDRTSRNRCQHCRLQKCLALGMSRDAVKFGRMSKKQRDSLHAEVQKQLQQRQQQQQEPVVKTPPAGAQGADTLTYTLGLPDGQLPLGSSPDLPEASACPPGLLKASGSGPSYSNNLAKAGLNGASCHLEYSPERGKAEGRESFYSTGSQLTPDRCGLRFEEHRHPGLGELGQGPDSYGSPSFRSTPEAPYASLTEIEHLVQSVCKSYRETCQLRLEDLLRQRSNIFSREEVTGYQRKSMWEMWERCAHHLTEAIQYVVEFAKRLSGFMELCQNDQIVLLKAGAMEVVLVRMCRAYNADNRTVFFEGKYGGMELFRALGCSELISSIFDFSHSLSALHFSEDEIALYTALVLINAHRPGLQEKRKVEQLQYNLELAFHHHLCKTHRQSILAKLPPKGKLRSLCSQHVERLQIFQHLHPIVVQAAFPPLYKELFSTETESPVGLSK
Procedure, shortened: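 CHO cells with TET-inducible ROR-gamma and RORE-luciferase reporter, dosed then doxycycline-induced. After 16 h at 37C, One-Glo luminescence read; decreased signal indicates antagonism.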

[3] = qHTS assay for small molecule agonists of the antioxidant response element (ARE) signaling pathway measured by Nrf2-dependant transcriptional activity (AID 720636; active = well fitted curve in the direction sought with a large enough effect in the repeat runs; an effect the other way counts as inactive or inconclusive; note: % of control where 0% means no effect); conditions: ARE-luc HepG2, Nrf2 luciferase reporter, 16 h; series mostly up to 92.4 µM
Procedure, shortened: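 Nrf2-dependent transcription read as ONE-Glo luciferase signal from ARE-luc HepG2 reporter cells after 16 hr compound treatment at 37 C, 5% CO2, in assay medium with 1% dialyzed FBS.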

[4] = qHTS assay for small molecule antagonists of the retinoid-related orphan receptor gamma (ROR-gamma) signaling pathway - cell viability counter screen (AID 720652; active = well fitted curve in the direction sought with a large enough effect in the repeat runs; an effect the other way counts as inactive or inconclusive;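 note: compound exposure lasted 16 hr before ATP read; % is set by controls: 0 for no effect and ±100 for the full control effect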); conditions: RORgamma reporter cell line viability counter screen; series mostly up to 92.2 µM
Procedure, shortened: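 CHO cells carrying TET-inducible ROR and RORE-luciferase reporter, plated 5 hr, then dosed with compound plus doxycycline. After 16 hr at 37 C, viability read as intracellular ATP by CellTiter-Glo luminescence.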

[5] = qHTS assay for small molecule agonists of the antioxidant response element (ARE) signaling pathway measured by Nrf2-dependant transcriptional activity - cell viability counter screen (AID 720653; active = well fitted curve in the direction sought with a large enough effect in the repeat runs; an effect the other way counts as inactive or inconclusive; note: % is set by controls: 0 for no effect and ±100 for the full control effect); conditions: ARE-bla HepG2 viability, CellTiter-Glo ATP luminescence, 16 h; active compounds read low
Procedure, shortened: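 ARE-bla HepG2 cells (2,000/well) rested 5 hrs at 37C/5% CO2, then exposed to compounds in DMSO for 16 hrs. Viability was read in the same wells as intracellular ATP by luminescence, 30 min at room temperature after reagent addition.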

[6] = qHTS assay for cell viability of HEK293 cells (AID 743288); conditions: ATP luminescence (CellTiter-Glo), 18 h, active compounds read low; note: % is set by controls: 0 for no effect and ±100 for the full control effect; nearly all actives have a fitted effect of over 50% in size
Procedure, shortened: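 The Tox21 protocol used parental HEK293 cells treated for 18 h at 37 C with compounds delivered by pintool; ATP-coupled luminescence after 30 min at room temperature gave viability.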

[7] = qHTS assay for cell viability of the p53RE-bla HCT-116 cell line (AID 743292); conditions: p53RE-bla HCT-116 viability, ATP luminescence, 16 h; series mostly up to 95 µM; note: % is set by controls: 0 for no effect and ±100 for the full control effect; nearly all actives have a fitted effect of over 55% in size
Procedure, shortened: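 ATP-based luminescent viability (CellTiter-Glo, 30 min RT) after 16 h compound treatment at 37 C of p53RE-bla HCT-116 cells, seeded at 4,000 cells/well and rested 5 h before dosing.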

[8] = P-glycoprotein substrates identified in KB-3-1 adenocarcinoma cell line, qHTS therapeutic library screen (AID 1346986); conditions: KB-3-1 parental cells viability, CellTiter-Glo, 72 h; series mostly up to 44.5 µM; note: nearly all actives have a fitted effect of over 60% in size
Procedure, shortened: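 Resistance attributable to P-gp was assessed by comparing AC50 in KB-8-5-11 with parental KB-3-1 and by tariquidar reversal. Cells were exposed 72 h and viability read by CellTiter-Glo.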

[9] = P-glycoprotein substrates identified in KB-8-5-11 adenocarcinoma cell line, qHTS therapeutic library screen (AID 1346987); conditions: KB-8-5-11 (P-gp overexpressing) viability, CellTiter-Glo, 72 h; series mostly up to 44.5 µM; note: nearly all actives have a fitted effect of over 65% in size; for activity change, negative = cytotoxicity: % is set by controls: 0 for no effect and ±100 for the full control effect
Procedure, shortened: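 KB-8-5-11, a colchicine-selected P-gp-overexpressing KB-3-1 subline, was grown without colchicine for the assay. Cells were seeded at 500 cells/well, dosed in concentration-response and incubated 72 h at 37 degree C, 5% CO2. Viability was read by CellTiter-Glo luminescence.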

[10] = test system: Zika virus NS2B-NS3 protease (linked construct); assay: Primary screen NINDS Rhodamine qHTS for Zika virus inhibitors (AID 1347160); conditions: purified NS2B-NS3 protease, Rhodamine110 substrate fluorescence; series mostly up to 33.1 µM; note: % is set by controls: 0 for no effect and ±100 for the full control effect; nearly all actives have a fitted effect of over 55% in size
Procedure, shortened: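 Percent inhibition, normalized to uninhibited and enzyme-free controls, is fitted to a 4-parameter Hill equation. Fluorescence change comes from a 15-min cleavage of 1.5 microM bis-peptide Rhodamine110 substrate by 25 nM linked NS2B-NS3 at room temperature.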

COc1ccc(CCC(=O)c2c(O)cc(O[C@@H]3O[C@H](CO)[C@@H](O)[C@H](O)[C@H]3O[C@@H]3O[C@@H](C)[C@H](O)[C@@H](O)[C@H]3O)cc2O)cc1O
inactive: max response [1] 0.724% | outcome [2] | outcome [3] | outcome [4] | max response [5] -0.966% | max response [6] -4.69% | outcome [7]

CCC(C)C(C(=O)O)N1Cc2c(OCC=C(C)C)c(C)c(OC)c(C(=O)O)c2C1=O (stereo not drawn)
inactive: Potency [8] | Potency [9] | Potency [10]

CC1(CO)CCCC2(C)C3COC(=O)C3=CC(O)C12 (stereo not drawn)
inactive: Potency [8] | Potency [9] | Potency [10]

CC(C/C=C/C(C)(C)O)C1CCC(C)(O)C(O)C1 (stereo not drawn)
inactive: Potency [8] | Potency [9] | Potency [10]

COC(=O)CC[C@H](NC(=O)[C@H](CC(C)C)NC(=O)OCc1ccccc1)C(=O)N[C@@H](Cc1cnc[nH]1)C(=O)N[C@@H](CC(=O)OC)C(=O)CF (Cbz-LE(OMe)HD(OMe)-CH2F)
inactive: outcome [8] inactive [at 9.29 µM] | activity change, negative = cytotoxicity [9] 6.58% [at 9.29 µM] | Potency [10]

CC[C@H](C)[C@H](NC(=O)[C@H](Cc1ccc(O)cc1)NC(=O)[C@@H](N)C(C)C)C(=O)N[C@@H](Cc1cnc[nH]1)C(=O)N1CCC[C@H]1C(=O)N[C@@H](Cc1ccccc1)C(=O)O
inactive: outcome [8] inactive [at 5.11 µM] | activity change, negative = cytotoxicity [9] 1.21% [at 5.11 µM] | activity change, negative = inhibition [10] 8.38% [at 4.91 µM]

O=C(N[C@@H]1CC[C@@H](c2cccc(F)c2F)CN(CC(F)(F)F)C1=O)N1CCC(n2c(=O)[nH]c3ncccc32)CC1
inactive: Potency [8] | Potency [9] | Potency [10]

CCC/C=C/C=C/C1CC(O)C(O)C(=O)C1CO (stereo not drawn)
inactive: Potency [8] | Potency [9] | Potency [10]
